From PubChem BioAssay (NCI)
The panel holds about 83,000 compounds, 20% with a hit somewhere; the sample as a whole holds those more often.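 96-well plates, one dose, 48 hours. Percent growth reported; active if below 10.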 Activity calls are given as the source filed them.

Legend:
Assay in all cases: NCI-60 one-dose screen, 48 h (100 = growth as untreated, 0 = no growth, -100 = all killed)
[1] = test system: NCI-H23 lung; conditions: 10 µM unless noted
[2] = test system: NCI-H226 lung; conditions: 10 µM unless noted
[3] = test system: NCI-H322M lung; conditions: 10 µM unless noted
[4] = test system: NCI-H460 lung; conditions: 10 µM unless noted
[5] = test system: HOP-92 NSCLC; conditions: 10 µM
[6] = test system: NCI-H522 lung; conditions: 10 µM
[7] = test system: A549/ATCC NSCLC; conditions: 10 µM unless noted
[8] = test system: 786-0 renal; conditions: 10 µM unless noted
[9] = test system: COLO 205 colon; conditions: 10 µM unless noted
[10] = test system: DU-145 prostate; conditions: 10 µM unless noted
[11] = test system: K-562 leukemia; conditions: 10 µM unless noted
[12] = test system: MALME-3M melanoma; conditions: 10 µM unless noted
[13] = test system: MDA-MB-231 breast; conditions: 10 µM unless noted
[14] = test system: RXF 393 renal; conditions: 10 µM unless noted
[15] = test system: SF-295 CNS; conditions: 10 µM unless noted
[16] = test system: SF-539 CNS; conditions: 10 µM unless noted
[17] = test system: UACC-257 melanoma; conditions: 10 µM unless noted
[18] = test system: M14 melanoma; conditions: 10 µM unless noted
[19] = test system: SF-268 CNS; conditions: 10 µM unless noted

Measured: growth

O=C(Oc1ccccc1)c1ccccc1Cl
inactive: [1] 104% | [2] 106% | [3] 104% | [4] 103% | [5] 90.1% | [6] 121% | [7] 99.9% | [8] 101% | [9] 104% | [10] 114% | [11] 107% | [12] 101% | [13] 111% | [14] 110% | [15] 110% | [16] 94.2% | [17] 102% | [18] 102%

COC(=O)c1ccc2[nH]c(O)c(C(=Nc3ccc(N(C)C(=O)CN4CCN(C)CC4)cc3)c3ccc(OC)cc3)c2c1
active: [9] 0.878% | [11] 4.93% | [12] 6.81% | [14] -24.8% | [16] -0.308%
inactive: [1] 28.1% | [2] 25.8% | [3] 38% | [4] 14.8% | [5] 38% | [6] 17.4% | [7] 16% | [8] 21.7% | [10] 21.1% | [13] 23.6% | [19] 21.3% | [15] 37.6% | [17] 48.9% | [18] 14.3%

COc1cc(Cn2ccc3c2-c2oncc2CC3)cc(OC)c1
active: [4] 7.4%
inactive: [1] 30.1% | [2] 67.4% | [3] 33.2% | [5] 57.5% | [6] 29.3% | [7] 36% | [8] 50.9% | [9] 26.1% | [10] 43.7% | [11] 24.9% | [13] 44.1% | [14] 54.6% | [19] 50% | [15] 24.2% | [16] 19.6% | [17] 53.4% | [18] 12.7%

COc1cc(CNC(=O)CCCC/C=C/C(C)C)ccc1OCc1nnc(Nc2ccccc2F)o1
inactive: [1] 63.8% | [2] 64.5% | [3] 86.1% | [4] 80.3% | [5] 56.4% | [6] 60.3% | [7] 105% | [8] 12% | [9] 104% | [10] 88.7% | [11] 60.4% | [13] 63.9% | [14] 68.8% | [19] 45.5% | [15] 48% | [16] 48.2% | [17] 98.2% | [18] 99.7%

COc1ccc(C(=O)c2no[n+]([O-])c2C(=O)c2ccc(OC)cc2)cc1
active: [5] -73.5% | [6] -88.3% | [8] -98.7% | [9] -85.7% | [11] -100% | [12] -69.5% | [19] -38.5%
inactive: [1] 89.6% | [2] 41.7% | [3] 83.8% | [4] 89.8% | [7] 94.8% | [10] 81.1% | [13] 57.4% | [15] 92.8% | [16] 89.3% | [17] 13.4%

N=C(N)N=Nc1ccc(NN=C(N)N)c2ccccc12
inactive: [1] 106% | [2] 117% | [3] 97% | [4] 108% | [5] 93.7% | [6] 87.1% | [7] 97.8% | [8] 95.3% | [9] 111% | [10] 113% | [11] 103% | [12] 146% | [13] 101% | [14] 142% | [15] 106% | [17] 105% | [18] 75.9%

COc1ccc2sc(-n3nc4nc5n(c(=O)c4c3N)-c3ccccc3Sc3ccccc3-5)nc2c1
inactive: [1] 79.2% | [2] 81.4% | [3] 75.4% | [4] 84.9% | [5] 74.1% | [6] 75.6% | [7] 68% | [8] 91.2% | [9] 64.7% | [10] 99.7% | [11] 47.9% | [13] 47.5% | [14] 93.8% | [19] 86.8% | [15] 65.8% | [16] 104% | [17] 89.6%

COc1ccc(/C=C(/C(=O)N2CCCCC2)c2cc(OC)c(OC)c(OC)c2)cc1
active: [6] -24.2% | [9] -14.6% | [10] 9.17% | [14] -1.64% | [16] -10.5% | [18] -6.93%
inactive: [1] 36.3% | [2] 94.8% | [3] 45.2% | [4] 11.6% | [5] 45.5% | [7] 34.9% | [8] 23.5% | [11] 11% | [13] 41.5% | [19] 50.1% | [15] 14.1% | [17] 75%

CC(C)OC(=O)Nn1cnc2ccccc21
inactive: [1] 98.4% | [2] 106% | [3] 122% | [4] 114% | [5] 95.6% | [6] 103% | [7] 117% | [8] 96.7% | [9] 130% | [10] 103% | [11] 96.7% | [13] 117% | [14] 108% | [19] 120% | [15] 103% | [16] 95.2% | [17] 109%

CCCCCCCCc1ccc(CCC(N)(CO)CO)cc1
active: [3] 3.56% | [4] 0.54% | [5] -5.83% | [6] -51.7% | [7] 0.665% | [8] -44.2% | [9] -87.5% | [10] 3.12% | [11] -25.2% | [13] -24.1%
inactive: [1] 68.9% | [2] 94.3% | [12] 26.2% | [19] 20.3% | [15] 67.9% | [16] 17.3% | [17] 53.7% | [18] 50%

N=c1c2c(=O)n3c(nc2nc2sc4ccc(Cl)cc4n12)-c1ccccc1Sc1ccccc1-3
active: [1] 8.13% | [5] 6.89% | [13] 7.92% | [15] 5.48%
inactive: [2] 29.1% | [3] 16.4% | [4] 10.7% | [6] 12.9% | [7] 22.4% | [8] 24.6% | [9] 11.9% | [10] 38.4% | [11] 19.8% | [14] 38.2% | [19] 42.2% | [16] 27.2% | [17] 29.9% | [18] 21.6%

COc1ccc(OC)c(Cn2cc3c(c2-c2ccccc2)CCc2cnoc2-3)c1
inactive: [1] 60.8% | [2] 78.8% | [3] 57.5% | [4] 22.7% | [5] 59.8% | [6] 56.4% | [7] 50.8% | [8] 66.6% | [9] 35.9% | [10] 94.7% | [11] 16.6% | [13] 64.7% | [14] 80% | [19] 71.8% | [15] 22.8% | [16] 54.9% | [17] 79.5% | [18] 50.7%

O=C1Nc2ccccc2/C1=C/c1cn(CC(O)Cn2cc(/C=C3\C(=O)Nc4ccccc43)c3ccccc32)c2ccccc12 (stereo not given)
active: [1] -67.3% | [2] -74.9% | [3] -39.1% | [4] -65.1% | [5] -73.9% | [6] -17.4% | [7] -11.6% | [8] -70.9% | [10] -90.5% | [11] -16.7% | [12] -76.1% | [13] -79.9% | [14] -90.8% | [19] -62% | [15] -84.7% | [16] -77.7% | [17] -50.9% | [18] -81.4%

COc1ccc(Cn2cc3c(c2-c2ccccc2)CCc2cnoc2-3)cc1OC
active: [4] 7.98% | [9] 8.16% | [16] -22.1%
inactive: [1] 26.3% | [2] 57.3% | [3] 44.8% | [5] 61.1% | [6] 35.1% | [7] 41.3% | [8] 39.7% | [10] 21.3% | [11] 14.1% | [13] 35% | [14] 13.1% | [19] 47.1% | [17] 61.9% | [18] 30.5%

CCOC(=O)c1cc(C(=O)c2ccc(Br)cc2)n2cc(C)cc(C)c12
inactive: [1] 95.2% | [2] 87.2% | [3] 96.7% | [4] 95.9% | [5] 77.9% | [6] 77.3% | [7] 75.7% | [8] 96.3% | [10] 100% | [11] 99% | [12] 96.1% | [13] 79.8% | [14] 64.2% | [19] 97.2% | [15] 100% | [16] 87.3% | [17] 87.2% | [18] 94.2%

N=C(N)c1ccc(-c2ccc(-c3ccc(Cl)cc3)s2)s1
active: [1] -69.9% | [2] -53.3% | [3] -74.9% | [4] -66.2% | [5] -71.6% | [6] -2.36% | [7] -69.1% | [8] -62.6% | [10] -87.8% | [11] -45.8% | [12] -29.9% | [13] -80.5% | [14] -85% | [19] -68.6% | [15] -68.8% | [16] -86.7% | [17] -37.7% | [18] -72.7%

CC(=O)c1nn(-c2ccc(C)cc2)cc1C(=O)c1cc2c(ccc3ccccc32)oc1=O
inactive: [1] 91.2% | [2] 90.1% | [3] 91.5% | [4] 100% | [5] 77.6% | [6] 81.5% | [7] 96.8% | [8] 93.4% | [9] 107% | [10] 110% | [11] 81.2% | [13] 73% | [14] 126% | [19] 99.5% | [15] 92.1% | [16] 94.1% | [17] 104% | [18] 91.3%

COc1ccc(-c2nc(SCC(C)C)nc(Nc3ccc([N+](=O)[O-])cc3)c2C#N)cc1
inactive: [1] 98.5% | [2] 85.3% | [3] 86.8% | [4] 57% | [5] 93.3% | [6] 92% | [7] 61.5% | [8] 94.7% | [10] 107% | [11] 93% | [12] 98% | [13] 94.6% | [14] 107% | [19] 93.2% | [15] 84.3% | [16] 99.8% | [17] 85.2% | [18] 103%
